According to ChEMBL document CHEMBL3988442, “University of Dundee, Small-Polar-MMV Screening Library” (2021):
About 13,000 (27%) of roughly 48,000 compounds showed an effect of 50% or more. This is one part of the list.

test system: Wolbachia pipientis; assay: Anti-Wolbachia Cell-Based Screen; type: functional; set-up: scale not given: in the data most compounds retested in dose-response had high values; details: 5 µM

Row | SMILES | Percent Effect [%]
1 | CC(c1ccccc1F)N(CC(N)=O)C1CC1 (stereo unspecified) | 1.619
2 | O=C(c1cc(Cl)cc(Cl)c1)N1CCN(c2nccs2)CC1 | -10.96
3 | CC(NC(=O)Nc1cccnc1N1CCOCC1)c1ccncc1 (stereo unspecified) | -4.832
4 | CC(C(=O)N1CCN(C(=O)c2ccc(F)cc2F)CC1)n1ccnc1 (stereo unspecified) | -6.751
5 | COc1ccccc1N1CCN(C(=O)CCCS(N)(=O)=O)C(C)C1 (stereo unspecified) | -9.849
6 | COc1cccc2c1OCC(CNc1cc(N)nc(SC)n1)C2 (stereo unspecified) | 103.8
7 | Cc1cc(N(C)C)nc(N2CC(n3cccn3)C2)n1 | -0.4027
8 | Cc1ccoc1C(=O)N(CCN(C)C)Cc1ccccn1 | -10.81
9 | CN(C)c1ccc(C(=O)NCC2(O)CCOCC2)cc1 | -16.02
10 | CCOC(=O)N1CC(=O)N(Cc2cccc(OC)c2OC)CC(O)C1 (stereo unspecified) | 107.9
11 | CC(=O)NCCNC(=O)N(C)Cc1ccc2c(c1)OCCO2 | 1.28
12 | CN1CCN(C2CCN(CCOc3cccc(F)c3)CC2)C1=O | 93.98
13 | NC(=O)C1CCN(C(=O)NCCOc2ccc3c(c2)OCO3)C1 (stereo unspecified) | 88.72
14 | CCNC(=O)c1cc(OC)c(OC)cc1N(C)S(C)(=O)=O | -20.94
15 | OCCC1CN(c2ncnc3[nH]cnc23)CCN1Cc1ccccc1 (stereo unspecified) | -15.48
16 | O=C1NCCN2CCN(Cc3ccc(Cl)c(Cl)c3)CC12 (stereo unspecified) | -5.038
17 | COCC1COCCC12CCN(S(=O)(=O)c1ccccc1C)CC2 (stereo unspecified) | 121.7
18 | Cc1cnn(CC2CCCN2C(=O)c2ccc3cc[nH]c3c2)c1 (stereo unspecified) | 7.467
19 | CC(CNC(=O)c1cc(C2CC2)on1)N1CCc2ccccc21 (stereo unspecified) | 110.3
20 | Cc1nc(C)n(CC2CCCN(Cc3nc(C4CC4)no3)C2)n1 (stereo unspecified) | 2.839
21 | O=C1CC2(CCSC2)C(=O)N1CCCc1ccccc1 (stereo unspecified) | -8.478
22 | CCn1nc(CC(C)C)cc1C(=O)N1CCC(n2cnnc2)CC1 | 19.79
23 | Cc1ccc(C)c(S(=O)(=O)N2CCN(C)C3(CCC(=O)N(C)CC3)C2)c1 (stereo unspecified) | -7.559
24 | CN1CCN(Cc2cnc3n2CCN(CCc2ccccc2)C3)CC1.O=C(O)C(F)(F)F.O=C(O)C(F)(F)F.O=C(O)C(F)(F)F | 127
25 | Cc1ccc(NC2CCN(C(=O)c3cc(C(N)=O)cs3)CC2)nn1 | 7.568
26 | CC(O)CN(CC(=O)NC1CCCCC1)c1ccccc1 (stereo unspecified) | -11.54

Row | SMILES | Percent Effect [%]
27 | CC(C)Oc1ccccc1C(=O)NCCc1nncn1C | -7.55
28 | CCCN1CCCn2nc(CNS(=O)(=O)c3cccc(C#N)c3)cc2C1 | 3.103
29 | COc1ccccc1CNC(=O)C[S+]([O-])Cc1cc(C)on1 (stereo unspecified) | 100.1
30 | CS(=O)(=O)Nc1cccc(CNC(=O)c2cccs2)c1 | 8.71
31 | COc1ccc(C(=O)N2CCC(Oc3ccc(C)cc3)(C(=O)O)CC2)o1 | -8.575
32 | Cn1ccnc1CN1CCCC1Cn1cccn1 (stereo unspecified) | 107.8
33 | CC(C)OCCCNC(=O)[C@@]12CNC[C@@H]1CN(S(C)(=O)=O)C2 | 4.002
34 | COc1ccc(C(C)N2CCC(C(=O)N(C)C)CC2)cc1Cl (stereo unspecified) | 13.21
35 | N#Cc1cc(NC(=O)c2ccsc2)ccc1N1CCC(O)CC1 | -1.175
36 | CC(C)(C)OC(=O)NCC1CCCCN1Cc1ccccn1 (stereo unspecified) | 1.475
37 | Cc1ccccc1C1(C(=O)N2CCCC(n3cncn3)C2)CC1 (stereo unspecified) | 122.4
38 | O=C(O)C1(Cc2cccc(-c3ccc(F)c(F)c3)c2)CCOCC1 | -9.122
39 | Cc1nn(C)cc1NC(=O)CC1CCN(CCc2ccccc2)CC1 | 168.6
40 | CC(=O)NC1CCCN(c2nc3ccccc3cc2CO)C1 (stereo unspecified) | 8.297
41 | Cn1cc(CC2CCN(C(=O)NCc3csc(C4CC4)n3)C2)cn1 (stereo unspecified) | 102.9
42 | O=C(O)C(F)(F)F.O=C(O)C(F)(F)F.O=C(O)[C@]12CCCN(Cc3ccncc3)C[C@H]1CN(c1ncccn1)C2 | 1.194
43 | O=C(c1cnc(NCCC2CCCO2)c(Cl)c1)N1CCCCC1 (stereo unspecified) | -6.452
44 | Cc1cccc(-n2cc(CNc3ncnc4c3CCNCC4)cn2)c1 | 94.66
45 | Cl.Cn1ncc2c1CCCC2NCc1ccc(Br)s1 (stereo unspecified) | -6.912
46 | c1ccc2c(c1)nc1n2[C@@H](CNCc2nccs2)COC1 | 3.551
47 | O=S(=O)(N1CCOCC1)N1CCCCC1CCc1ccc(O)cc1 (stereo unspecified) | 2.652
48 | COCc1csc(NC(=O)NCc2ncccc2C)n1 | -7.53
49 | Cn1ccnc1CNc1ccc(F)c(N2CCCS2(=O)=O)c1 | 0.7519
50 | CC(CN1CCCC1)C(=O)N1CCC(c2nccn2CC2CC2)CC1 (stereo unspecified) | -20.21
51 | Cc1ccc(NC2CCN(C(=O)c3cc[nH]n3)CC2)nn1 | -5.889
52 | c1cc(C2CCN(Cc3nc(-c4ccsc4)no3)CC2)[nH]n1 | -22.06

Row | SMILES | Percent Effect [%]
53 | CC(Cn1cncn1)NC(=O)NCC(C)(C)c1ccc(F)cc1 (stereo unspecified) | 10.62
54 | CC(NC(=O)c1ccoc1)C(=O)N(C)Cc1cccc(C(F)(F)F)c1 (stereo unspecified) | 12.38
55 | CCN(Cc1csc(C)n1)c1cccc(CO)c1 | 19.84
56 | CC1CCc2sc(C(=O)Nc3cnn(C)c3)cc2C1 (stereo unspecified) | 18.64
57 | Cc1ccc(OC2(C(=O)O)CCN(C(=O)c3ccc(F)cc3)CC2)cn1 | -2.115
58 | CS(=O)(=O)NCC1OCCc2cn(CC3CC3)nc21 (stereo unspecified) | -2.199
59 | CCN(Cc1cccc(C(=O)Nc2c(C)cnn2C)c1)[C@H]1COC[C@@H]1O | 2.472
60 | COc1ccc(NC(C)C(=O)N2CCN(c3ncccn3)CC2)cn1 (stereo unspecified) | -16.98
61 | COCC(NC(=O)c1cnn(C)c1)c1cccc(C(F)(F)F)c1 (stereo unspecified) | -8.704
62 | CC(Oc1ccccc1C(F)(F)F)C(=O)NCC(N)=O (stereo unspecified) | -1.247
63 | CCCn1nc2c(cc1=O)CN(Cc1nc(-c3ccoc3)no1)CC2 | 8.04
64 | CCc1c(O)n(C(C)CC)c(SCC(=O)c2ccccc2)nc1=O (stereo unspecified) | 125.3
65 | CCSCCC(=O)Nc1ncn(CC(=O)NCc2ccccc2)n1 | 1.311
66 | O=C(NCc1cccnc1)N1CCSCC1CCO (stereo unspecified) | -15.06
67 | CN(C)c1ncc(-c2ccc(C(N)=O)cc2)c(C2CNCCO2)n1 (stereo unspecified) | 99.82
68 | COCCOc1ncccc1CNC(=O)N1CCCCCC1 | 13.83
69 | COC(C(=O)N1CCN(c2cccc(Cl)c2)C(=O)C1)c1ccccc1 (stereo unspecified) | -8.872
70 | CC(C)c1nc(CN(C)Cc2cnc(N3CCOCC3)nc2)no1 | -9.471
71 | CC(C)c1cc(CN2CCC(N)CC2)no1 | 118.3
72 | CNc1cncc(C2CCCN2Cc2ccn(C)n2)n1 (stereo unspecified) | 90.43
73 | COc1cc(N2CC[C@@H]3O[C@@H](C(=O)NC(C)C)C[C@@H]32)ncn1 | 103.8
74 | Cc1ccc(C2(O)CCN(Cc3nc(C)n4ccccc34)CC2)nc1 | -9.121
75 | O=C(NC1CC1)NC(c1cc(F)ccc1F)C1CC1 (stereo unspecified) | -0.2014
76 | CC(C)(O)CN1CCN(C(=O)c2ccn(-c3cccc(F)c3)n2)CC1 | -183.4
77 | COc1ccc(-c2nc3c([nH]2)CCNC3)c(OC)c1OC | -10.21
78 | COCCN(C)CC1CCCN1S(=O)(=O)c1cc(C)oc1C (stereo unspecified) | 0.4223

Row | SMILES | Percent Effect [%]
79 | Cn1c(C(F)(F)F)nn(CCNC(=O)c2nc3ccccc3s2)c1=O | -27.26
80 | CC(C)C(Sc1nnc(C2CC2)n1C1CC1)C(=O)NCc1cccnc1 (stereo unspecified) | 2.12
81 | Cc1ccc(C)c(NC(=O)c2n[nH]c(-n3cnnc3)n2)c1 | 8.614
82 | Cc1c[nH]c(CN2CCOC(c3ccc(Cl)c(Cl)c3)C2)c(C)c1=O (stereo unspecified) | 94.99
83 | O=C(CCS(=O)(=O)C1CCCC1)NCCc1ccc2c(c1)OCCO2 | -0.351
84 | CCCc1nc(CNc2cccc(C(=O)N3CCCC(O)C3)c2)no1 (stereo unspecified) | 1.271
85 | CN(Cc1cccnc1)[C@@H]1CN(C(=O)c2ccoc2)[C@@H]2CCCO[C@H]12.O=C(O)C(F)(F)F.O=C(O)C(F)(F)F | 116.4
86 | CC(C)Oc1cccc(CC(=O)NC2CCN(CC(N)=O)CC2)c1 | -2.756
87 | COc1ccccc1N1CCC(N2CCOCC(CO)C2)CC1 (stereo unspecified) | 9.24
88 | CC(C)C(=O)N1CCN(S(=O)(=O)C2CC2)CC2(CC(=O)N(C)C2)C1 (stereo unspecified) | -3.068
89 | O=C(c1ccc2c(c1)OCO2)N1C[C@@H](CN2CCCCC2)[C@@H](CO)C1 | -23.85
90 | O=C1N[C@@H]2CCN(C(=O)C3CC3)[C@@H]2C(=O)N1c1ccccc1 | -5.528
91 | c1csc(SCC2CN=C(N3CCOCC3)S2)c1 (stereo unspecified) | -10.18
92 | Cc1nn(C)c(Cl)c1C1CCCN1c1ncnc2[nH]ccc12 (stereo unspecified) | -15.05
93 | CCc1n[nH]c(C2CN(C(=O)CCn3ccccc3=O)CCO2)n1 (stereo unspecified) | 105.3
94 | Cc1[nH]nc(CCC(=O)NCC2CCN(C3CCCCC3)C2)c1C (stereo unspecified) | 82.83
95 | Cc1ncc(S(C)(=O)=O)c(N(C)CCCc2cnn(C)c2)n1 | 106.8
96 | CCCn1nccc1C(=O)N1CCCC(C(=O)CCc2ccccc2)C1 (stereo unspecified) | 3.228
97 | CS(=O)(=O)NCCC(=O)Nc1ccccc1N1CCc2ccccc21 | 4.986
98 | COCCC1(C(=O)O)CCCN(c2cc(C)c3ccccc3n2)C1 (stereo unspecified) | -9.375
99 | Cc1cc(C)n(CCCNC(=O)C(C)NC(=O)CC2CCCCC2)n1 (stereo unspecified) | 122.8
100 | Cc1ncncc1-c1ccnc(N(C)C)n1 | 99.71
101 | CCc1nnsc1C(=O)NC1CCN(CCOc2ccc(Br)cc2)CC1 | -5.495
